Source: ChEMBL document CHEMBL3988442, “University of Dundee, Small-Polar-MMV Screening Library” (2021)
In all, about 48,000 compounds went through this assay and about 13,000 (27%) showed an effect of 50% or more. Some of the results follow.

System: Wolbachia pipientis
Assay: Anti-Wolbachia Cell-Based Screen
Assay type: functional
Parameters: scale not given: in the data most compounds retested in dose-response had high values
Details: 5 µM

Row | SMILES | Percent Effect
1 | CN(C)C[C@H]1OC[C@@H]2CCN(C(=O)Cc3cccs3)C[C@@H]21.O=C(O)C(F)(F)F | -1.59%
2 | COc1ccccc1CCNC(=O)N1CCC(n2cncn2)CC1 | 106.2%
3 | CC(C)c1ccc(S(=O)(=O)NC2CCN(CC(F)(F)F)C2)cc1 (stereo unspecified) | 12.82%
4 | CC(NC(=O)COc1ccc(F)cc1)c1nnc2n1CCCCC2 (stereo unspecified) | -2.87%
5 | Cc1cc(OC(F)F)c(C(=O)NCC(O)c2cccc(F)c2)s1 (stereo unspecified) | -16.7%
6 | CCn1ncnc1CN(CCOC)Cc1ccc(C)cc1 | -0.7993%
7 | COc1ccc(CN(C)c2nc3c(cnn3C)c(=O)[nH]2)c(OC)c1 | -2.005%
8 | N#Cc1ccc(C2CC(=O)Nc3c2cnn3C2CCCC2)cc1 (stereo unspecified) | 11.66%
9 | CCNc1ncc(CN2C[C@H]3CC[C@@H]2CN(C(=O)C2CCC2)C3)cn1 | -9.372%
10 | CCOc1nc2cccnc2n(CC(=O)NCCOC)c1=O | -3.624%
11 | CNC(=O)[C@@]12CCO[C@@H]1CCN(S(=O)(=O)c1cc(C)cc(C)c1)C2 | 11.27%
12 | COCCOCC(=O)N1CCC(c2ccccc2F)C1 (stereo unspecified) | 5.027%
13 | Cc1cc(N(Cc2ccccn2)C2CC2)n2nc(C(F)(F)F)nc2n1 | 23.9%
14 | COCC1c2c(cnn2C)CCN1C(=O)c1cscn1.O=C(O)C(F)(F)F (stereo unspecified) | 127.3%
15 | CN(Cc1nncn1C)c1nccc(C2CCCC2)n1 | -0.6799%
16 | CC(=O)N1N=C(c2ccccc2)OC1C(=O)N(C)CCc1ccccc1 (stereo unspecified) | 94.62%
17 | CC(Cn1ccnc1)NS(=O)(=O)c1ccc(F)c(Cl)c1 (stereo unspecified) | -9.501%
18 | Cn1cc(C2CC(=O)NC23CCN(C(=O)c2ccc[nH]2)CC3)cn1 (stereo unspecified) | -5.816%
19 | OCc1cc2ccccc2nc1N1CCCC1 | 4.126%
20 | CCc1nc(CN2CCCN(C(=O)CCSC)CC2)cs1 | -7.739%
21 | CC(=O)N(C)Cc1ncn2c1CN(C(=O)CC1CC1)CCC2 | 104.9%
22 | N#Cc1cccc(N2CCCC3(C2)CN(c2nncs2)CCO3)c1 (stereo unspecified) | -22.42%

Row | SMILES | Percent Effect
23 | Cc1nc2c(c(NCc3ccc(-c4ccccn4)s3)n1)CCNCC2 | 3.518%
24 | COc1ccc(CN2C[C@H]3CN(Cc4ccncc4)C(=O)[C@H]3C2)cc1.O=C(O)C(F)(F)F.O=C(O)C(F)(F)F | -3.011%
25 | CC(C)C(c1cccnc1)N(C)C(=O)Cc1c(F)cccc1F (stereo unspecified) | 1.062%
26 | CCOCCNC(=O)CCC1CCCO1 (stereo unspecified) | -23.31%
27 | CCc1ncncc1C(=O)NCCN1CCC(C)CC1 | 6.983%
28 | CN(CCOc1cccc(S(C)(=O)=O)c1)CC(F)F | 95.25%
29 | Cc1cc(CN(C)Cc2ncc(-c3cccs3)o2)no1 | -12.35%
30 | Cn1ncc(N2CCN(Cc3ccc(S(C)(=O)=O)cc3)CC2)cc1=O | -9.751%
31 | Cc1nc(C)n(CC2CCCCN2CCCC#N)n1 (stereo unspecified) | 3.604%
32 | CN(C)C(C(=O)N1CCN(S(N)(=O)=O)CC1)c1ccccc1F (stereo unspecified) | -29.81%
33 | CCOC(=O)C1(Cc2cccc(Cl)c2)CCCN(Cc2ncc[nH]2)C1 (stereo unspecified) | -2.445%
34 | CCCNC(=O)NCc1ccccc1NS(=O)(=O)c1ccccc1 | 1.164%
35 | O=C1CCc2cc(NC(=O)N3CCCN(Cc4cccs4)CC3)ccc21 | 4.237%
36 | Cc1noc(C)c1C(=O)N(C)Cc1nc(-c2ccccn2)no1 | -7.046%
37 | COc1ccc(CN2CC[C@@H]3[C@H]2CCC(=O)N3c2cnn(C)c2)cc1.O=C(O)C(F)(F)F | 83.34%
38 | COc1c(CNC2CCCOc3ccc(F)cc32)c(C)nn1C.Cl (stereo unspecified) | -15.22%
39 | c1cnc(-c2nc(CN3CCC(c4ccn[nH]4)CC3)cs2)nc1 | -2.472%
40 | CCOc1cccc(C(C)NC(=O)N2CCC(C(N)=O)CC2)c1 (stereo unspecified) | -12.9%
41 | CO[C@H]1COCCN(C(=O)c2cc(C)oc2C(F)(F)F)C1 | -0.5452%
42 | Cc1nc(-c2c(-c3ccccc3)ncn2[C@H]2C[C@@H](C(=O)O)N(C)C2)co1 | -9.295%
43 | O=C(CCN1CCOC(Cn2cccn2)C1)NC1CCCCC1 (stereo unspecified) | 137.8%
44 | NS(=O)(=O)CCNC(=O)c1nnn(-c2ccccc2)c1C1CC1 | -6.368%

Row | SMILES | Percent Effect
45 | COc1ccc(CCNC(=O)N2CCN(C)[C@@H]3CS(=O)(=O)C[C@@H]32)cc1 | 3.976%
46 | CN(Cc1ccccc1NCc1ncc[nH]1)C(=O)c1cccs1 | 4.243%
47 | Cc1ncsc1CN1CCOC(C)(C(=O)N2CCOCC2)C1 (stereo unspecified) | 106.3%
48 | O=C(CC1CCCC1)NCCn1nc2ccccn2c1=O | 2.754%
49 | O=C1CCc2cc(C(=O)NCc3ccc(-n4cncn4)nc3)ccc2N1 | -4.762%
50 | CCOc1ccc(Br)cc1-c1cc(N)[nH]n1.Cl | 161.1%
51 | COCCN(Cc1cccnc1)c1nc(C)nc2oc(C)nc12 | 1.02%
52 | CNC(=O)[C@H]1C[C@@H]2CN(Cc3ccc(C)cc3)C[C@H]1O2.O=C(O)C(F)(F)F | 103.7%
53 | CCN(Cc1nc(C2CC2)no1)Cc1ccc(C#N)cc1F | -4.842%
54 | Cn1ccnc1CN1CCCN(C(=O)c2ccc3[nH]nnc3c2)CC1 | 102.4%
55 | NC(=O)CN1CC(O)c2ccccc2S1(=O)=O (stereo unspecified) | 96.32%
56 | CC(C)CC(CO)NS(=O)(=O)Cc1ccon1 (stereo unspecified) | 92.95%
57 | Cc1ccc(CN2CCc3[nH]nc(C(=O)N4CCN(C)CC4)c3C2)o1.O=C(O)C(F)(F)F.O=C(O)C(F)(F)F.O=C(O)C(F)(F)F | -23.43%
58 | COCc1nn(CC2CC2)c2c1CN(Cc1ccco1)CC2.O=C(O)C(F)(F)F | -26.88%
59 | CCC(=O)N1CCCC1C(=O)N1CCC(Cc2ccc(F)cc2)CC1 (stereo unspecified) | 110.1%
60 | Cc1nc(NC2CCCC2)cc(C2CCN2C(=O)c2cnn(C)c2)n1 (stereo unspecified) | 99.12%
61 | O=C(c1ccc(F)cc1)N1CCOC(c2nc(-c3ncccn3)no2)C1 (stereo unspecified) | 124.8%
62 | CN(CC(=O)NCC(F)(F)F)Cc1cccc2c1OCCO2 | -18.06%
63 | CS(=O)(=O)NCC(=O)N[C@H]1CN(CC2CC2)C[C@@H]1c1ccccc1 | 5.176%
64 | CCOC(=O)N1CCN(c2nc(NCCCO)c3ccccc3n2)CC1.Cl | 3.007%
65 | O=C(C(c1ccc(F)cc1)N1CCCCC1)N1CCn2cncc2C1 (stereo unspecified) | 7.503%
66 | O=C(NCc1nnc2n1CCCC2)N1CCc2ccccc2C1 | 5.135%
